High-throughput results from PubChem.
RecA splice inh – Mtb RecA intein splicing inhibition. inhibition, % (concentration not given with the values). hit rate 0.75% among 290,000. cell-free RecA intein splicing, fluorescence. P9WHJ3; in the data active = inhibition above about 30%;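 note: 0% = vehicle wells and 100% = reference inhibitor control wells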
GDH-TPI counter-1 – counter-screen for M. tuberculosis FBA inhibitors: GDH-TPI coupled enzymes. GDH-TPI coupled enzyme counterscreen, NADH absorbance. inhibition, % at 4.8 µM. hit rate 1.2% among 360,000; in the data active = inhibition above about 30%;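 note: 0% = DMSO wells and 100% = wells lacking the enzyme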
Rv3671c inh – Rv3671c (M. tuberculosis) protease inhibition | P9WHR9 | inhibition, % at 5.96 µM | hit rate 0.048% among 320,000; in the data active = inhibition above about 38%;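 note: extracellular domain of Rv3671c used as enzyme; 0% = enzyme with DMSO and 100% = no enzyme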
FBA Mtb inh – Mtb fructose-bisphosphate aldolase inhibition; P9WQA3; purified M. tuberculosis FBA, fluorescence read-out; inhibition, % at 1 µM; hit rate 2.3% among 360,000;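 note: 0% = vehicle and 100% = reference inhibitor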
UGM FP inh – inhibitors of M. tuberculosis UDP-galactopyranose mutase. P9WIQ1. purified UGM, fluorescence polarization probe displacement. inhibition, % at 10 µM. hit rate 0.06% among 320,000. AID 504406; in the data active = inhibition above about 10%, passing the limit was not always enough
Target sequence (P9WIQ1 whole entry, looked up): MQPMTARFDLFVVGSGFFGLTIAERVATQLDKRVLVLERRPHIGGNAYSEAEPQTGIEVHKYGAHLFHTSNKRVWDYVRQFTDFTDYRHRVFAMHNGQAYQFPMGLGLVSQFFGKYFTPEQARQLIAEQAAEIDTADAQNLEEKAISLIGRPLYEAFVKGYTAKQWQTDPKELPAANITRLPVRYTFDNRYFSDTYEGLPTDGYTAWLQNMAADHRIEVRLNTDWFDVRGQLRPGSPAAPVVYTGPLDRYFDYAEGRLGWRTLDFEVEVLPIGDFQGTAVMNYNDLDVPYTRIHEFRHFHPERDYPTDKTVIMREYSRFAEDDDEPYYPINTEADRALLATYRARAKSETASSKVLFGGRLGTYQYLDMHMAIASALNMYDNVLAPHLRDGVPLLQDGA
Mtb bLac sens – beta-lactam sensitization of Mtb H37Rv; hit rate 0.27% among 330,000; AID 434955; M. tuberculosis H37Rv growth with meropenem, percent inhibition; inhibition, % at 25 µM; call rule not given here;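 note: growth measured after seven days incubation then overnight dye step; 0% = bacteria only wells and 100% = bacteria with antibiotic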
DNA intercal FP – DNA intercalation detected by acridine orange polarization counter-screen; shares compounds with UGM FP inh; acridine orange-DNA binding, fluorescence polarization; AC50, µM; hit rate 60% among 35; AID 463198;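 active = fitted AC50 no greater than ten times the top concentration tested, cut at about 17 µM in these data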
Mtb FBA inh conf – Mtb FBA inhibition, confirmed | hit rate 78% among 5,600 | shares compounds with FBA Mtb inh | purified M. tuberculosis FBA, fluorescence read-out | inhibition, % at 1 µM | AID 651616;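 note: 0% = vehicle wells and 100% = reference inhibitor wells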
GDH-TPI counter-2 – inhibits GDH-TPI coupling enzymes, flagging Mtb FBA hits. shares compounds with FBA Mtb inh. GDH-TPI coupled enzyme counterscreen, fluorescence. inhibition, % at 1 µM. hit rate 81% among 5,600; in the data active = inhibition above about 10%
* hit, by the source's call; . = no result given; + = active, no number. This is a sample that favours compounds with a hit; in the whole collection about 4% have one here. Cut-off read from the data, not from the text of the source, unless noted: active = inhibition above about 27%; inactive = the rest.

SMILES	RecA splice inh	GDH-TPI counter-1	Rv3671c inh	FBA Mtb inh	UGM FP inh	Mtb bLac sens	Mtb FBA inh conf	GDH-TPI counter-2	others
CCCC(=O)NC(c1ccco1)c1cc(Cl)c2cccnc2c1O (stereo unspecified)	2	0	9	0	6	-1	.	.
Cc1cc(C)c2nc(C(F)(F)F)nc(NCCCN3CCCC3=O)c2c1	-2	16	0	-4	0	3	.	.	DNA intercal FP=>35
COc1cccc2c1C(=O)c1c(O)c3c(c(O)c1C2=O)CC(O)(C(=O)CO)CC3OC1CC(N)C(O)C(C)O1 (stereo unspecified)	.	.	.	.	.	.	.	.	DNA intercal FP=6.8*
COc1cc(/C=N/NC(=O)c2ccncc2)ccc1O	-7	23	3	-1	-1	98	.	.
O=C(O)CC1S/C(=N/N=C/C=C/c2ccccc2[N+](=O)[O-])NC1=O (stereo unspecified)	-2	26	-4	-10	-3	3	.	.
CC(NC(=O)Cc1ccc(S(=O)(=O)N2CCOCC2)s1)c1ccc(Br)cc1 (stereo unspecified)	.	3	.	-1	.	.	.	.
Cc1cccn2c(=O)c3cc(C(=O)N4CCCC(C)C4)sc3nc12 (stereo unspecified)	-11	21	-2	22	-4	-3	.	.
CC(=O)N1N=C(c2ccc3ccccc3c2)OC1(C)C	0	6	2	68*	0	2	+	+
Cc1ccc(S(=O)(=O)c2nc(/C=C/c3ccccc3)oc2N2CCC(C(N)=O)CC2)cc1	.	19	.	6	.	.	.	.
Cc1ccccc1NS(=O)(=O)c1ccc(C(=O)N2CCN(S(=O)(=O)c3ccccc3)CC2)cc1	.	-4	-2	-3	1	2	.	.
Nc1ccc(-c2cc3ccccc3c(=O)o2)cc1	.	30	0	2	4	-8	.	.
Cc1ccc(C2=CC(c3ccccc3)n3ncnc3N2)cc1 (stereo unspecified)	-77	3	-11	67*	3	67	88*	67*
CC1CCN(S(=O)(=O)c2nnc(NC(=O)c3cccc([N+](=O)[O-])c3)s2)CC1	-5	20	-1	3	-1	4	.	.
CCc1ccc2[nH]cc(S(=O)(=O)c3ccc(C)c(C)c3)c(=O)c2c1	-1	-11	-23	0	-1	-1	.	.
C/C=C/c1ccc2c(c1)O[C@@H](CN(C)C(=O)Nc1cc(F)ccc1F)[C@H](C)CN([C@@H](C)CO)S2(=O)=O	.	.	.	.	.	.	.	.	DNA intercal FP=>35
CCOC(=O)c1cnc2cc3c(cn2c1=O)CCCC3	-1	12	-1	94*	0	-2	+	+
CCc1ccc(OC)c(S(=O)(=O)Nc2ccc(Cc3ccncc3)cc2)c1	6	-2	-2	-2	2	-1	.	.
CC1=C(C(=O)N(C(C)C)C(C)C)CC(CC(=O)NCCc2ccccn2)C(=O)N1Cc1ccc(F)cc1 (stereo unspecified)	.	.	.	3	.	.	.	.
N#C/C(=C(/O)CCl)c1nnc2n1CCCCC2	5	-1	4	-5	-2	57	.	.
Cc1cc2c(c(=O)n1CC1CCCO1)C(c1ccco1)C(C#N)=C(N)O2 (stereo unspecified)	-12	12	-6	32*	-4	-14	41*	38*
O=C(O)c1ccc(/C=N/NC(=O)c2ccc3c(c2)OCCO3)cc1	0	28	1	-2	1	-5	.	.
COc1ccc(C2/C=C\CN3CCC[C@H]3C(=O)N2Cc2ccc(F)cc2)cc1 (stereo partly specified)	.	1	.	-3	.	.	.	.
Cc1ccn2cc(CCNC(=O)CC(C)(C)C)nc2c1	-2	-2	1	27*	4	-20	45*	29*
CC(=O)N1CCC2(CC1)CC(=O)c1cc(OCC(=O)N3CCCC3)ccc1O2	-9	9	6	60*	4	-3	48*	45*
O=C(COC(=O)c1ccccc1NCCO)NNC(=O)c1cccs1	-5	6	2	60*	-4	-12	+	+
CC(C)CSC1=NSC2=NC(=O)/C(=C\c3coc4ccccc4c3=O)C(=N)N12	-5	5	-17	12	-12	0	.	.	DNA intercal FP=17*
CCC1CCCCN1C(=O)c1cc2c(=O)n3cccc(C)c3nc2s1 (stereo unspecified)	.	7	4	16	0	3	.	.
O=C(Nc1ccc2c(c1)nc1n2CCN(C2CCCCC2)C1)NC1CCCCC1	7	.	7	.	-1	-16	.	.
